Measurements from the supplement of paper PMC9950053.
Counter-ions that a name gives are not always drawn.

Tested on: Danio rerio larvae (5 dpf)
Assay: habituation (activity change first vs second 5 min of 1-s interval sound, period 17) minus DMSO control (percentage points); higher = larger habituation measure than DMSO larvae
Conditions: 10 µM; exposure time: 3 h pre-incubation + 3 h imaging
Procedure: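 Wild-type 5 dpf zebrafish larvae (n=48 per drug, 96-well plates, 28.5 °C) were exposed to Tocris FDA-approved library compounds at 10 µM (0.1% DMSO) for 3 h before and 3 h during imaging. Images were taken every 6 s during visual (moving coloured lines) and acoustic stimuli, and larvae were tracked with the DeepLabCut-based Z-LaP Tracker. Each behavioural measure is the treated-group mean minus the DMSO vehicle control mean (n=844), in percentage points. This mapping covers compounds with 4-character plate codes.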

Row | Structure (SMILES) | habituation
1 | CCCCNc1cc(C(=O)O)cc(S(N)(=O)=O)c1Oc1ccccc1 [Bumetanide] | -0.555
2 | CC(=O)O[C@]1(C(C)=O)CC[C@H]2[C@@H]3C=C(C)C4=CC(=O)CC[C@]4(C)[C@H]3CC[C@@]21C [Megestrol Acetate] | -3.62
3 | Clc1ccc(COC(Cn2ccnc2)c2ccc(Cl)cc2Cl)c(Cl)c1 (stereo not given) [Miconazole nitrate] | -11.4
4 | OCCN(CCO)c1nc(N2CCCCC2)c2nc(N(CCO)CCO)nc(N3CCCCC3)c2n1 [Dipyridamole] | 5.96
5 | OCCOCCN1CCN(C2=Nc3ccccc3Sc3ccccc32)CC1 [Quetiapine hemifumarate] | -4.22
6 | CCCCC1=NC2(CCCC2)C(=O)N1Cc1ccc(-c2ccccc2-c2nnn[nH]2)cc1 [Irbesartan] | -1.18
7 | C=CC(=O)N1CCC[C@@H](n2nc(-c3ccc(Oc4ccccc4)cc3)c3c(N)ncnc32)C1 [Ibrutinib] | -7.32
8 | C[C@H](Cc1cc2c(c(C(N)=O)c1)N(CCCO)CC2)NCCOc1ccccc1OCC(F)(F)F [Silodosin] | 7.86
9 | COc1c(C)c2c(c(O)c1C/C=C(\C)CCC(=O)O)C(=O)OC2 [Mycophenolic acid] | 1.82
10 | CC(CCc1ccc(O)cc1)NCCc1ccc(O)c(O)c1 (stereo not given) [Dobutamine hydrochloride] | 3.31
11 | CC(C)C(=O)OCC(=O)[C@@]12O[C@H](C3CCCCC3)O[C@@H]1C[C@H]1[C@@H]3CCC4=CC(=O)C=C[C@]4(C)[C@H]3[C@@H](O)C[C@@]12C [Ciclesonide] | 0.71
12 | N#Cc1ccc(C(c2ccc(C#N)cc2)n2cncn2)cc1 [Letrozole] | 3.66
13 | C[C@@H](O[C@H]1OCCN(Cc2n[nH]c(=O)[nH]2)[C@H]1c1ccc(F)cc1)c1cc(C(F)(F)F)cc(C(F)(F)F)c1 [Aprepitant] | 1.46
14 | CC(C)c1nc(CN(C)C(=O)N[C@H](C(=O)N[C@@H](Cc2ccccc2)C[C@H](O)[C@H](Cc2ccccc2)NC(=O)OCc2cncs2)C(C)C)cs1 [Ritonavir] | -0.524
15 | Nc1nc2[nH]cc(CCc3ccc(C(=O)N[C@@H](CCC(=O)O)C(=O)O)cc3)c2c(=O)[nH]1 [Pemetrexed] | -1.84
16 | NS(=O)(=O)c1cc(C(=O)O)c(NCc2ccco2)cc1Cl [Furosemide] | 2.23
17 | COC(=O)C1=C(C)NC(C)=C(C(=O)OC(C)C)C1c1cccc2nonc12 (stereo not given) [Isradipine] | -15.1
18 | CC(C)(C(=O)c1cccnc1)c1cccnc1 [Metyrapone] | 0.481
19 | Cc1cn([C@H]2C=C[C@@H](CO)O2)c(=O)[nH]c1=O [Stavudine] | -0.444
20 | Cc1ccc(N(CC2=NCCN2)c2cccc(O)c2)cc1 [Phentolamine Mesylate] | 8.8

Row | Structure (SMILES) | habituation
21 | Cc1nc(-c2ccc(OCC(C)C)c(C#N)c2)sc1C(=O)O [Febuxostat] | -3.37
22 | CN1CCN(CCCN2c3ccccc3Sc3ccc(Cl)cc32)CC1 [Prochlorperazine dimaleate] | -8.1
23 | CCCN(CCc1cccs1)[C@H]1CCc2c(O)cccc2C1 [Rotigotine hydrochloride] | -11.4
24 | CC(C)N(CCCCOCC(=O)NS(C)(=O)=O)c1cnc(-c2ccccc2)c(-c2ccccc2)n1 [Selexipag] | -0.762
25 | O=C1CCc2cc(OCCCCc3nnnn3C3CCCCC3)ccc2N1 [Cilostazol] | 0.0793
26 | CC(=O)Oc1ccccc1C(=O)O [Aspirin] | -4.51
27 | CN1CCC[C@@H]1CCO[C@](C)(c1ccccc1)c1ccc(Cl)cc1 [Clemastine fumarate] | -6.62
28 | CCOc1cc(CC(=O)N[C@@H](CC(C)C)c2ccccc2N2CCCCC2)ccc1C(=O)O [Repaglinide] | -7.53
29 | COc1ccc(-c2ccc3cc(C(=O)O)ccc3c2)cc1C12CC3CC(CC(C3)C1)C2 [Adapalene] | 1.1
30 | CCc1ccc(CCOc2ccc(CC3SC(=O)NC3=O)cc2)nc1 (stereo not given) [Pioglitazone hydrochloride] | 0.765
31 | CCOC(=O)c1ncn2c1CN(C)C(=O)c1cc(F)ccc1-2 [Flumazenil] | -2.62
32 | NS(=O)(=O)Cc1noc2ccccc12 [Zonisamide] | 1.66
33 | CC(=O)NC[C@H]1CN(c2ccc(N3CCOCC3)c(F)c2)C(=O)O1 [Linezolid] | -3.73
34 | CCc1c2c(nc3ccc(OC(=O)N4CCC(N5CCCCC5)CC4)cc13)-c1cc3c(c(=O)n1C2)COC(=O)[C@]3(O)CC | 9.09
35 | Cc1nnc(C(C)C)n1C1C[C@H]2CC[C@@H](C1)N2CC[C@H](NC(=O)C1CCC(F)(F)CC1)c1ccccc1 (stereo in doubt) [Maraviroc] | 3.31
36 | CN1CC2c3ccccc3Oc3ccc(Cl)cc3C2C1 (stereo not given) [Asenapine maleate] | -12.6
37 | CS(=O)(=O)CCNCc1ccc(-c2ccc3ncnc(Nc4ccc(OCc5cccc(F)c5)c(Cl)c4)c3c2)o1 [Lapatinib] | -1.33
38 | Nc1nc(Cl)nc2c1ncn2[C@@H]1O[C@H](CO)[C@@H](O)[C@@H]1F [Clofarabine] | -1.06
39 | CCCCc1nc(Cl)c(CO)n1Cc1ccc(-c2ccccc2-c2nnn[nH]2)cc1 [Losartan potassium] | 1.01
40 | CC1=Nc2ccc(Cl)cc2S(=O)(=O)N1 [Diazoxide] | 8.87
